From PubChem BioAssay (Tox21)
Records with an inconclusive call do not appear. The source made the active and inactive calls. Unless noted, calls come from the whole dose curve; as a rule, active = well fitted curve in the direction sought with a large enough effect in the repeat runs; inconclusive = weak or mixed curves; inactive = no such curve, though single readings can be large; an effect the other way counts as inactive or inconclusive.

How the values were obtained:
[1] = biological target: Retinoic acid receptor RXR-alpha (Homo sapiens) (UniProt P19793); experiment: qHTS assay to identify small molecule agonists of the RXR signaling pathway (AID 1159527; calls by dose curve; note: nearly all actives have a fitted effect of over 35% in size)
Procedure, shortened: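 16 hr incubation of compound-treated RXR-alpha-UAS-bla HEK 293T cells (2% charcoal-stripped FBS, 37 C) preceded a 2 hr room-temperature LiveBLAzer FRET substrate step and blue/green fluorescence measurement.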

[2] = qHTS assay to identify small molecule antagonists of the retinoic acid receptor (RAR) signaling pathway (AID 1159552; note: nearly all actives have a fitted effect of over 50% in size)
Procedure, shortened: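 C3RL4 RARE-luc cells, overnight plating; retinol 1 uM final added right after compound; 6 hr 37 C; luciferase read at 30 min RT.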

[3] = qHTS assay to identify small molecule agonists of the retinoic acid receptor (RAR) signaling pathway (AID 1159553); note: potency is the fitted concentration of half-maximal effect
Procedure, shortened: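 Cell line C3RL4, RARE luciferase reporter. Treatment: compounds in DMSO, 6 hr, 37 C, 5% CO2, after overnight plating. Detection: luminescence, 30 min RT after reagent.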

[4] = qHTS assay to identify small molecule antagonists of the estrogen related receptor (ERR) signaling pathway - cell viability counter screen (AID 1224818);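 note: series mostly up to about 46 µM; viability measured after 17.5 h of compound exposure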
Procedure, shortened: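 Here, ERR cells are plated at 2,000 cells per well, allowed 6 h to attach, and treated with compounds in DMSO for 17.5 h at 37 C. CellTiter-Fluor is then added and fluorescence read after 30 min.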

[5] = qHTS assay to identify small molecule antagonists of the estrogen related receptor (ERR) signaling pathway (AID 1224819;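 note: luminescence from an ERR-driven luciferase reporter measured with One-Glo reagent; series mostly up to about 46 µM; nearly all actives have a fitted effect of over 50% in size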)
Procedure, shortened: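 LOPAC library screened for antagonism as reduced One-Glo luminescence in ERR reporter cells (2,000/well). Compounds were added after 6 h pre-incubation and left 18 h at 37C; reading followed a 30 min room-temperature reagent step.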

[6] = qHTS assay to identify small molecule agonists of the estrogen related receptor (ERR) signaling pathway (AID 1224820)
Procedure, shortened: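 ERR reporter cell line (from NTP), 2,000 cells/well, incubated 6 h before compound addition, then 18 h at 37 C. Luminescence measured 30 min after One-Glo reagent at room temperature.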

[7] = qHTS assay to identify small molecule antagonists of the estrogen related receptor signaling pathway with the pleiotropic PPARgamma coactivator (PGC) cell viability counter screen (AID 1224822;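 note: series mostly up to about 46 µM; viability read after 17.5 h compound exposure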)
Procedure, shortened: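 qHTS format, DMSO compound stocks pin-transferred onto PGC/ERR cells 6 h after plating; 17.5 h exposure at 37 C, then CellTiter-Fluor fluorescence.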

[8] = qHTS assay to identify small molecule agonists of the estrogen related receptor signaling pathway with the pleiotropic PPARgamma coactivator (PGC) (AID 1224823)
Procedure, shortened: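 PGC/ERR reporter cells seeded 6 h, then exposed to compounds (23 nL in DMSO) for 18 h at 37 C. One-Glo luciferase luminescence read after 30 min at room temperature.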

[9] = qHTS assay to identify small molecule antagonists of the estrogen related receptor (ERR) signaling pathway from Tox21 library - cell viability counter screen (AID 1224834); note: nearly all actives have a fitted effect of over 30% in size
Procedure, shortened: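 Viability readout (CellTiter-Fluor fluorescence, 30 min at 37 C) multiplexed with the ERR assay; cells treated 17.5 h at 37 C with compounds delivered in DMSO.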

[10] = biological target: Luciferin 4-monooxygenase (Photinus pyralis) (UniProt P08659); experiment: qHTS assay to identify small molecule inhibitors of firefly luciferase (AID 1224835); note: series mostly up to about 120 µM; nearly all actives have a fitted effect of over 25% in size
Procedure, shortened: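 Inhibition of purified Photinus luciferase is measured by luminescence. Substrate levels (D-luciferin, ATP) sit at their KM values. Each compound is tested in a concentration series.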

[11] = qHTS assay to identify small molecule agonists of the constitutive androstane receptor (CAR) signaling pathway - cell viability counter screen (AID 1224836); note: series mostly up to about 92 µM; nearly all actives have a fitted effect of over 45% in size
Procedure, shortened: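 Using CellTiter-Fluor, viability of HepG2 cells harbouring hCAR and CYP2B6-2.2kb was measured following 23 h incubation with a 15-concentration compound series plus PK11195 (0.75 uM final).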

[12] = qHTS assay to identify small molecule antagonists of the constitutive androstane receptor (CAR) signaling pathway - cell viability counter screen (AID 1224837); note: series mostly up to about 92 µM; nearly all actives have a fitted effect of over 45% in size
Procedure, shortened: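 Fluorescence from CellTiter-Fluor served as the viability signal. Human hepatoma HepG2 cells stably bearing hCAR and CYP2B6-2.2kb received compound plus CITCO (50 nM final) for 23 hr.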

[13] = biological target: Nuclear receptor subfamily 1 group I member 3 (Homo sapiens) (UniProt Q14994); experiment: qHTS assay to identify small molecule antagonists of the constitutive androstane receptor (CAR) signaling pathway (AID 1224838);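 note: HepG2 cells stably expressing hCAR with CYP2B6 luciferase reporter stimulated by CITCO; nearly all actives have a fitted effect of over 40% in size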; note: potency is the fitted concentration of half-maximal effect
Procedure, shortened: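 Quantitative HTS in double-stable HepG2-CYP2B6-hCAR cells. After 4 h plating, cells get compound (15 concentrations) and CITCO at 50 nM final, incubate 24 h at 37 C, then ONE-Glo luminescence is read.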

[14] = biological target: Nuclear receptor subfamily 1 group I member 3 (Homo sapiens) (UniProt Q14994); experiment: qHTS assay to identify small molecule agonists of the constitutive androstane receptor (CAR) signaling pathway (AID 1224839); note: nearly all actives have a fitted effect of over 15% in size; note: potency is the fitted concentration of half-maximal effect
Procedure, shortened: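 Double-stable HepG2 cells (hCAR, CYP2B6-2.2kb) seeded 4 h before compound addition. Exposure 24 h with 0.75 uM PK11195 final. Luciferase detected by ONE-Glo.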

[15] = qHTS assay to identify small molecule antagonists of the estrogen related receptor signaling pathway with the pleiotropic PPARgamma coactivator (PGC) from Tox21 10K library - cell viability counter screen (AID 1224840; active = well fitted cell-killing curve with a large enough effect in the repeat runs, not every such curve was filed as active; note: nearly all actives have a fitted effect of over 40% in size)
Procedure, shortened: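 Compounds in DMSO, alongside positive and negative controls, were pinned onto PGC/ERR cells (2,000 per well). Exposure lasted 17.5 hours at 37 C, followed by a 30-minute CellTiter-Fluor incubation and fluorescence reading.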

[16] = qHTS assay to identify small molecule agonists of the estrogen related receptor signaling pathway with the pleiotropic PPARgamma coactivator (PGC) from Tox21 10K library (AID 1224842); note: nearly all actives have a fitted effect of over 15% in size
Procedure, shortened: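 Luminescence from One-Glo (30 min, room temperature) measured after PGC/ERR cells had 18 h at 37 C with pinned compound (23 nL in DMSO). Cells had been seeded at 2,000 per well and pre-incubated 6 h.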

[17] = qHTS assay to identify small molecule agonists of the RXR signaling pathway - cell viability counter screen (AID 1159529);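 note: HEK 293T cells carrying an RXR-alpha UAS beta-lactamase reporter; series mostly up to about 77 µM; nearly all actives have a fitted effect of over 50% in size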
Procedure, shortened: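 In this parallel viability measure, GeneBLAzer RXR-alpha HEK 293T cells (2% charcoal-stripped FBS) were given a 5 hr preincubation, treated with compounds 16 hr at 37 C, and read by CellTiter-Glo luminescence.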

[18] = qHTS assay to identify small molecule antagonists of the retinoid acid receptor (RAR) signaling pathway - cell viability counter screen (AID 1159551); note: nearly all actives have a fitted effect of over 35% in size
Procedure, shortened: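 Following overnight attachment, C3RL4 reporter cells received DMSO-dissolved compounds and then retinol (1 uM final). Six hours later at 37 C, ATP content was measured by CellTiter-Glo luminescence.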

[19] = qHTS assay to identify small molecule antagonists of the estrogen related receptor signaling pathway with the pleiotropic PPARgamma coactivator (PGC) from Tox21 10K library (AID 1224841; call rule not given here; note: series mostly up to about 92 µM; actives are mostly falling curves and most rising ones were filed inactive; nearly all actives have a fitted effect of over 50% in size)
Procedure, shortened: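 Compound exposure ran 18 hours at 37 C in PGC/ERR cells (2,000/well) that had first rested 6 hours in a 37 C/5% CO2 incubator. Luciferase activity was then detected with One-Glo after a 30-minute room-temperature step.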

[20] = biological target: Thyrotropin receptor (Homo sapiens) (UniProt P16473); experiment: qHTS assay to identify small molecule agonists of the thyroid stimulating hormone receptor (TSHR) signaling pathway (AID 1224843; calls by dose curve; note: nearly all actives have a fitted effect of over 45% in size; note: potency is the fitted concentration of half-maximal effect)
Procedure, shortened: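 Screening of the Tox21 10K collection used HEK293 cells engineered with TSHR at 800 cells per well. After a 30-min room-temperature compound exposure, HTRF cAMP reagents were added and fluorescence recorded 1 h later.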

Measured: Potency

Sequence of Retinoic acid receptor RXR-alpha (Homo sapiens) (P19793 whole entry, looked up): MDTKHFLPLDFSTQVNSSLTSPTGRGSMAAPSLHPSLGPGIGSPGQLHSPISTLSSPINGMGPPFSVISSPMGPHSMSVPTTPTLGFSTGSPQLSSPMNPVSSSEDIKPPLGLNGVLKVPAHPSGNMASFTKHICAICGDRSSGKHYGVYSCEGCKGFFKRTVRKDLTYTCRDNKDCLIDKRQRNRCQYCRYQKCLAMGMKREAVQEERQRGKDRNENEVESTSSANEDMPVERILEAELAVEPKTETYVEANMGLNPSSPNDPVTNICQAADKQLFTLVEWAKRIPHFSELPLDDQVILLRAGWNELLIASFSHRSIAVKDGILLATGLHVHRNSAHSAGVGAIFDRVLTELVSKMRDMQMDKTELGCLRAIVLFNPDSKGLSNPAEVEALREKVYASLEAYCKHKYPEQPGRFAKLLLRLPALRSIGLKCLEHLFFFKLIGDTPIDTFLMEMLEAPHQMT
Sequence of Thyrotropin receptor (Homo sapiens) (P16473 whole entry, looked up): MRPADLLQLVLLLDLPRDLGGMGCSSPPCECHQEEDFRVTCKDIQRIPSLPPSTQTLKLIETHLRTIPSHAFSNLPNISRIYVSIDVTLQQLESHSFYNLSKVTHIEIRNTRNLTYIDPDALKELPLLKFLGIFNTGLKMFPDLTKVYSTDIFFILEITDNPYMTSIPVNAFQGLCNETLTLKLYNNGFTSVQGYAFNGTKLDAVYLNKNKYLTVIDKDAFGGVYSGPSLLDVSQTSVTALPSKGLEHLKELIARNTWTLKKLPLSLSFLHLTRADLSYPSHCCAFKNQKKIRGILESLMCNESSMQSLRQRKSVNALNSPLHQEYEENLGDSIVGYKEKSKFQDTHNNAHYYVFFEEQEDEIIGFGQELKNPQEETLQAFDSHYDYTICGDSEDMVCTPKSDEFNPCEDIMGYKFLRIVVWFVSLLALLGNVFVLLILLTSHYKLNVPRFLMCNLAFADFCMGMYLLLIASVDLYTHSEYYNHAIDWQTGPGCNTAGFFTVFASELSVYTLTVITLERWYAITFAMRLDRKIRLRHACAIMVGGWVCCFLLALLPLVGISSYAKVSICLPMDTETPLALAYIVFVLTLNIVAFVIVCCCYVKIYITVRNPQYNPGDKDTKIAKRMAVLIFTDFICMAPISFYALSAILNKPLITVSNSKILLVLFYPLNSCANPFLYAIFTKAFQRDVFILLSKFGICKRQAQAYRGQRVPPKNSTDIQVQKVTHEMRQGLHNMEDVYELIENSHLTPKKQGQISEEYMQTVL
Sequence of Luciferin 4-monooxygenase (Photinus pyralis) (P08659 whole entry, looked up): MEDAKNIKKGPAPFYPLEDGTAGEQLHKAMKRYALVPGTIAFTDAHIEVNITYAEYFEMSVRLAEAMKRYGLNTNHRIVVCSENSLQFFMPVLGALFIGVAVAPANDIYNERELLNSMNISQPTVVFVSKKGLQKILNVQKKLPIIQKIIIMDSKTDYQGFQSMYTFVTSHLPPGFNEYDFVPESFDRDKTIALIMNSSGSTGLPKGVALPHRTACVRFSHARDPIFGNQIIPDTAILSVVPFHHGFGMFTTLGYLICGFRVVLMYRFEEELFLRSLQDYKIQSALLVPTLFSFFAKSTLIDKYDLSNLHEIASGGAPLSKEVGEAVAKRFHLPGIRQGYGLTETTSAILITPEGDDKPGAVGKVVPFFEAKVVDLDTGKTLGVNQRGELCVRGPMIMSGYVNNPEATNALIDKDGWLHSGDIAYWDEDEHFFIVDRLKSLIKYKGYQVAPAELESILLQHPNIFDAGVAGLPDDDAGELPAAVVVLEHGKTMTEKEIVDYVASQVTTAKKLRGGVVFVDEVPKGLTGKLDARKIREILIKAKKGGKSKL
Sequence of Nuclear receptor subfamily 1 group I member 3 (Homo sapiens) (Q14994 whole entry, looked up): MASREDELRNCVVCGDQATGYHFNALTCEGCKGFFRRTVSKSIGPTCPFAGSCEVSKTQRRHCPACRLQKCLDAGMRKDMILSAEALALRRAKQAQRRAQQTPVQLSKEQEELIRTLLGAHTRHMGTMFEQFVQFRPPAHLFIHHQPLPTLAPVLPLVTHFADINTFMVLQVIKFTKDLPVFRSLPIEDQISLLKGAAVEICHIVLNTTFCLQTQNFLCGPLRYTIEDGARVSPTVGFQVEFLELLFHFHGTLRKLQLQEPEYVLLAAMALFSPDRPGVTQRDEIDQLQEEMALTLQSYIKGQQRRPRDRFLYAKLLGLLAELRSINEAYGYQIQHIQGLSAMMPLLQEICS

CC(=O)[C@H]1CC[C@H]2[C@@H]3CC[C@H]4C[C@H](O)CC[C@]4(C)[C@H]3C(=O)C[C@]12C
not listed: [17] | [18] | [19] | [20]
inactive: all other assays above

CCCCN(CCCCO)N=O
not listed: [1] | [4] | [5] | [6] | [7] | [8]
inactive: all other assays above

O=C(NCO)NCO
inactive: [1] | [18] | [9] | [10] | [11] | [12] | [13] | [14] | [15] | [20]

CNNC
inactive: [1] | [18] | [3] | [9] | [10] | [11] | [12] | [13] | [14] | [19] | [16]

CC(C)CC(N(C)C)C1(c2ccc(Cl)cc2)CCC1 (stereo not given)
inactive: [1] | [9] | [10] | [11] | [12] | [15] | [19] | [16] | [20]

COP(N)(=S)Oc1ccccc1C(=O)OC(C)C (stereo not given)
inactive: [1] | [18] | [9] | [10] | [11] | [12] | [13] | [15] | [20]
active: [14] 30.6 µM

CC1(C)CON(Cc2ccccc2Cl)C1=O
active: [3] 68.6 µM | [14] 48.6 µM
inactive: [17] | [18] | [2] | [9] | [10] | [11] | [12] | [13] | [15]

O=[N+]([O-])c1cc(Cl)c(Cl)c(Cl)c1
inactive: [1] | [18] | [9] | [10] | [11] | [12] | [13] | [14] | [15] | [20]

COC(=O)c1ccccc1S(=O)(=O)NC(=O)N(C)c1nc(C)nc(OC)n1
inactive: [1] | [18] | [3] | [9] | [10] | [11] | [12] | [13] | [14] | [16]

O=C(CCN1CC1)OCC(CO)(COC(=O)CCN1CC1)COC(=O)CCN1CC1
inactive: [1] | [18] | [9] | [10] | [11] | [12] | [13] | [14] | [20]

COP(=S)(OC)Oc1ccc(S(N)(=O)=O)cc1
inactive: [1] | [18] | [9] | [10] | [11] | [12] | [13] | [14] | [15] | [20]

N#Cc1ccncc1
inactive: [17] | [18] | [2] | [3] | [9] | [10] | [11] | [12] | [15] | [19] | [16]

CC(C)(C)C(=O)C(Oc1ccc(Cl)cc1)n1cncn1 (stereo not given)
inactive: [17] | [18] | [2] | [3] | [9] | [10] | [11] | [12] | [13] | [14] | [15]

CC(CCc1ccccc1)NC(C)C(O)c1ccc(O)cc1 (stereo not given)
not listed: [2] | [3] | [5] | [6] | [8] | [16] | [17] | [19]
inactive: all other assays above

C[N+](=O)[O-]
inactive: [1] | [18] | [9] | [10] | [11] | [12] | [19] | [16] | [20]

CN1CCC(N(Cc2ccccc2)c2ccccc2)CC1
active: [20] 13.3 µM
inactive: [1] | [18] | [9] | [10] | [11] | [12] | [13] | [14] | [15]

CNC(=O)Oc1c(C(C)(C)C)cc(C)cc1C(C)(C)C
inactive: [1] | [18] | [3] | [9] | [10] | [11] | [12] | [13] | [15] | [20]
active: [14] 10.9 µM

CCCCOC(=O)c1ccccc1C(=O)O
inactive: [17] | [18] | [2] | [3] | [9] | [10] | [11] | [12] | [13] | [14] | [20]

CCC(=O)c1ccccc1
inactive: [1] | [18] | [9] | [10] | [11] | [12] | [13] | [14] | [15] | [20]

CN1CCN(C(=O)O[C@H]2c3nccnc3C(=O)N2c2ccc(Cl)cn2)CC1
not listed: [1] | [4] | [5] | [6] | [7] | [8] | [16] | [19]
inactive: all other assays above

C[C@]12CC[C@H]3[C@@H](CC=C4C[C@@H](O)CC[C@@]43C)[C@@H]1CC[C@@H]2O
inactive: [1] | [3] | [9] | [11] | [12] | [15]

CC(=O)CC(c1ccc(Cl)cc1)c1c(O)c2ccccc2oc1=O (stereo not given)
not listed: [1] | [4] | [5] | [6] | [7] | [8] | [16] | [19]
inactive: all other assays above

CC(C(=O)c1ccccc1)N(C)C (stereo not given)
inactive: [1] | [18] | [9] | [10] | [11] | [12]

CCCSP(=O)(OCC)Oc1ccc(Br)cc1Cl (stereo not given)
active: [14] 13.3 µM
not listed: [1] | [4] | [5] | [6] | [7] | [8] | [16] | [19]
inactive: all other assays above

CC(C)CC#N
inactive: [17] | [18] | [2] | [3] | [9] | [10] | [11] | [12] | [15] | [20]

N#CCBr
not listed: [1] | [2] | [3] | [4] | [5] | [6] | [7] | [8]
inactive: all other assays above

CC(C)CP(=S)(S)CC(C)C
active: [13] 3.44 µM
inactive: [17] | [18] | [2] | [3] | [9] | [10] | [11] | [14] | [20]

CCCCOP(=O)(O)OCCCC
inactive: [17] | [18] | [9] | [10] | [11] | [12] | [15] | [20]

CC(COc1ccc(Oc2ccccc2)cc1)Oc1ccccn1 (stereo not given)
inactive: [17] | [18] | [2] | [9] | [11] | [12] | [13] | [15] | [19] | [16]
active: [3] 13.7 µM | [14] 54.4 µM
